PubChem BioAssay (Tox21)
Values without a mark were called inactive. Results filed as inconclusive are left out. A call without a number means that no potency is given here. Active and inactive are the calls of the source. Unless noted, the call rests on the fitted dose curve.

Key:
[1] = qHTS assay to identify small molecule agonists of the sonic hedgehog signaling (Shh) pathway (AID 1259368);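 further: NIH/3T3-derived 3T3Gli1-Luc cells carrying a stable Gli1-driven firefly luciferase reporter; series mostly up to about 92 µM; nearly all actives have a fitted effect of over 15% in size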
Outline: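 Quantitative high-throughput format using a Gli1-driven firefly luciferase reporter line derived from NIH/3T3 cells. After a 24 hr compound treatment at 37 C and 5% CO2, luminescence reported Gli1 response element activity.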

[2] = qHTS assay to identify small molecule antagonists of the sonic hedgehog signaling (Shh) pathway (AID 1259369); further: nearly all actives have a fitted effect of over 45% in size; further: potency means the concentration at half of the fitted maximal effect
Outline: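 Stable Gli1-Luc reporter NIH/3T3 clone; quantitative HTS in stimulated mode with conditioned medium. Luminescence measured after 24hr compound treatment at 37 C.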

[3] = qHTS assay to identify small molecule agonists of the androgen receptor (AR) signaling pathway in the presence of an antagonist - cell viability counter screen (AID 1259379; active means well fitted curve in the direction sought with a large enough effect in the repeat runs; an effect the other way counts as inactive or inconclusive;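 further: MDA-kb2 human breast cancer cells carrying an MMTV luciferase reporter; series mostly up to about 92 µM; nearly all actives have a fitted effect of over 25% in size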)
Outline: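 Nilutamide-containing (3.0uM final) MDA-kb2 cultures, 3,000 cells/well, were treated with compounds across 15 concentrations. After 16 hr at 37C with no CO2, cell viability was determined by CellTiter-Fluor fluorescence in the luciferase assay wells.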

[4] = qHTS assay to identify small molecule agonists of the estrogen receptor beta (ER-beta) signaling pathway - cell viability counter screen (AID 1259380; active means well fitted curve in the direction sought with a large enough effect in the repeat runs; an effect the other way counts as inactive or inconclusive; further: nearly all actives have a fitted effect of over 30% in size)
Outline: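 Steps: plate ER-beta-UAS-bla HEK293T cells, rest 6 hr; add compounds in DMSO; incubate 16 hr at 37C, 5% CO2; add FRET substrate 2 hr; add CellTiter-Glo, wait 30 min at room temperature; read luminescence.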

[5] = qHTS assay to identify small molecule antagonists of the estrogen receptor beta (ER-beta) signaling pathway - cell viability counter screen (AID 1259382; active means well fitted curve in the direction sought with a large enough effect in the repeat runs; an effect the other way counts as inactive or inconclusive; further: series mostly up to about 92 µM; nearly all actives have a fitted effect of over 55% in size)
Outline: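 Viability is scored by CellTiter-Glo luminescence (30 min, room temperature) in ER-beta-UAS-bla HEK293T wells already read for reporter fluorescence. Compound exposure lasts 16 hr at 37C alongside 1nM 17-beta-estradiol in charcoal-stripped serum medium.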

[6] = target: Estrogen receptor (Homo sapiens) (UniProt P03372); assay: qHTS assay to identify small molecule agonists of the estrogen receptor alpha (ER-alpha) signaling pathway in the presence of an antagonist (AID 1259383); further: top concentration of the series differs between compounds; nearly all actives have a fitted effect of over 15% in size
Outline: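 Readout was ERE-driven luciferase luminescence in VM7Luc4E2 cells, which express full-length ER-alpha endogenously. Compounds were tested at 15 concentrations for 22hr alongside 10.0nM ICI-182,780 (final concentration).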

[7] = qHTS assay to identify small molecule agonists or antagonists of the thyroid stimulating hormone receptor (TSHR) signaling pathway - wild type cell line counter screen (AID 1259384)
Outline: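 Wild-type Hek293 cells, 800/well, 18 h at 37C, then compound with Ro20-1724 for 30 min RT. cAMP by HTRF (cAMP-d2/anti-cAMP cryptate), 1 h RT, fluorescence read. 15 concentrations, triplicates.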

[8] = target: Thyrotropin receptor (Homo sapiens) (UniProt P16473); assay: qHTS assay to identify small molecule antagonists of the thyroid stimulating hormone receptor (TSHR) signaling pathway (AID 1259385); further: nearly all actives have a fitted effect of over 20% in size
Outline: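 TSHR-HEK293 cells (800/well) plated 18 h, then compounds with Ro20-1724 and TSH at 1.5 ng/mL final, 30 min at room temperature. cAMP quantified by HTRF (cAMP-d2/anti-cAMP-cryptate, 1 h); 15 concentrations in triplicate.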

[9] = qHTS assay to identify small molecule agonists of the estrogen receptor alpha (ER-alpha) signaling pathway in the presence of an antagonist - cell viability counter screen (AID 1259386; active means well fitted curve in the direction sought with a large enough effect in the repeat runs; an effect the other way counts as inactive or inconclusive;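 further: series mostly up to about 92 µM; cells exposed to compounds for 22 h at 37 °C before the viability read; nearly all actives have a fitted effect of over 30% in size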)
Outline: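 In this counter screen, compound effects on VM7Luc4E2 viability were tested in the presence of the antagonist ICI-182,780 at 10.0nM final. Compounds were dosed at 15 concentrations, exposure lasted 22hr, and the CellTiter-Fluor signal was read.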

[10] = target: Progesterone receptor (Homo sapiens) (UniProt P06401); assay: qHTS assay to identify small molecule agonists of the progesterone receptor (PR) signaling pathway (AID 1346784); further: nearly all actives have a fitted effect of over 30% in size
Outline: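 PR-UAS-bla HEK 293T cells carrying a UAS-driven beta-lactamase reporter were seeded in medium with 2% charcoal-stripped FBS, preincubated 6 hr at 37C, then exposed to compounds in DMSO for 16 hr; agonism was read by LiveBLAzer B/G FRET fluorescence.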

[11] = target: Progesterone receptor (Homo sapiens) (UniProt P06401); assay: qHTS assay to identify small molecule antagonists of the progesterone receptor (PR) signaling pathway (AID 1346795; active means well fitted inhibition curve with a large enough effect in the signal ratio in the repeat runs, not every such curve was filed as active; the % refers to the signal ratio)
Outline: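 PR-UAS-bla HEK293T cells carrying a UAS-driven beta-lactamase reporter were plated in medium with 2% charcoal-stripped FBS and rested 6 hr at 37C. Compounds were added with 1 nM R5020 (final) for 16 hr, then FRET substrate loaded 2 hr at room temperature.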

[12] = qHTS assay to identify small molecule antagonists of the progesterone receptor (PR) signaling pathway - cell viability counter screen (AID 1346798; active means well fitted curve in the direction sought with a large enough effect in the repeat runs; an effect the other way counts as inactive or inconclusive; further: series mostly up to about 92 µM; nearly all actives have a fitted effect of over 50% in size)
Outline: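 PR-UAS-bla HEK293T cells in medium with 2% charcoal-stripped FBS were treated with compounds plus R5020 for 16 hr at 37C. Cell viability was then read by CellTiter-Glo luminescence after 30 min at room temperature in the same wells.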

[13] = qHTS assay to identify small molecule agonists of the progesterone receptor (PR) signaling pathway - cell viability counter screen (AID 1346799); further: nearly all actives have a fitted effect of over 45% in size
Outline: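 PR-UAS-bla HEK293T cells, 3,000 per well in medium with 2% charcoal-stripped FBS, were preincubated 6 hr at 37C, then exposed to compounds for 16 hr; viability was read as CellTiter-Glo luminescence after 30 min at room temperature.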

[14] = qHTS assay to identify small molecule antagonists of the TGF-beta/Smad signaling pathway - cell viability counter screen (AID 1346824; active means well fitted curve in the direction sought with a large enough effect in the repeat runs; an effect the other way counts as inactive or inconclusive; further: nearly all actives have a fitted effect of over 50% in size)
Outline: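 SBE-bla HEK 293T cells, incubated overnight, then compound plus 0.25 ng/mL TGF-beta1 (stock added) for 5 hr at 37 C. Viability was read in the same wells by CellTiter-Glo luminescence after 30 min at room temperature.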

[15] = qHTS assay to identify small molecule agonists of the TGF-beta/Smad signaling pathway - cell viability counter screen (AID 1346829; active means well fitted curve in the direction sought with a large enough effect in the repeat runs; an effect the other way counts as inactive or inconclusive; further: top concentration of the series differs between compounds; nearly all actives have a fitted effect of over 45% in size)
Outline: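 HEK 293T SBE-bla line, 5 hr compound exposure at 37 C, multiplexed CellTiter-Glo viability read by luminescence.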

[16] = target: Thyrotropin-releasing hormone receptor (Homo sapiens) (UniProt P34981); assay: qHTS assay to identify small molecule antagonists of the thyrotropin-releasing hormone receptor (TRHR) signaling pathway (AID 1346877; active means well fitted inhibition curve with a large enough effect in the repeat runs, not every such curve was filed as active; further: series mostly up to about 51 µM)
Outline: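 Kinetic fluorescence (3 min, 1 s resolution) following stimulation with TRH at 1 nM final; HEK293 cells bearing human TRHR; 5 min compound preincubation at RT; concentration-response over 15 points, triplicates.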

[17] = target: Androgen receptor (Homo sapiens) (UniProt P10275); assay: qHTS assay to identify small molecule agonists of the androgen receptor (AR) signaling pathway in the presence of an antagonist (AID 1259381); further: nearly all actives have a fitted effect of over 15% in size; further: potency means the concentration at half of the fitted maximal effect
Outline: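 Reporter-gene luminescence from MDA-kb2 cells exposed 16hr at 37C (0% CO2) to 15-point compound titrations with 3.0uM final nilutamide as AR antagonist.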

[18] = qHTS assay to identify small molecule agonists of the TGF-beta/Smad signaling pathway (AID 1346859; active means well fitted activation curve with a large enough effect in the signal ratio in the repeat runs, not every such curve was filed as active; the % refers to the signal ratio; further: series mostly up to about 77 µM)
Outline: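 HEK 293T cells stably carrying a beta-lactamase reporter driven by the Smad binding element were seeded overnight, exposed to DMSO-dissolved compounds for 5 hr at 37 C, 5% CO2, then loaded with FRET substrate for 2 hr at room temperature.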

[19] = target: Estrogen receptor beta (Homo sapiens) (UniProt Q92731); assay: qHTS assay to identify small molecule agonists of the estrogen receptor beta (ER-beta) signaling pathway (AID 1259377; active means well fitted activation curve with a large enough effect in the signal ratio in the repeat runs, not every such curve was filed as active; the % refers to the signal ratio)
Outline: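 ER-beta-UAS-bla HEK293T (GripTite) cells carrying a UAS-driven beta-lactamase reporter, in medium with 2% charcoal-stripped FBS, were exposed to compounds for 16 hr at 37C; LiveBLAzer B/G FRET substrate was then added and fluorescence read after 2 hours at room temperature.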

Sequence of Estrogen receptor beta (Homo sapiens) (Q92731 whole entry, looked up): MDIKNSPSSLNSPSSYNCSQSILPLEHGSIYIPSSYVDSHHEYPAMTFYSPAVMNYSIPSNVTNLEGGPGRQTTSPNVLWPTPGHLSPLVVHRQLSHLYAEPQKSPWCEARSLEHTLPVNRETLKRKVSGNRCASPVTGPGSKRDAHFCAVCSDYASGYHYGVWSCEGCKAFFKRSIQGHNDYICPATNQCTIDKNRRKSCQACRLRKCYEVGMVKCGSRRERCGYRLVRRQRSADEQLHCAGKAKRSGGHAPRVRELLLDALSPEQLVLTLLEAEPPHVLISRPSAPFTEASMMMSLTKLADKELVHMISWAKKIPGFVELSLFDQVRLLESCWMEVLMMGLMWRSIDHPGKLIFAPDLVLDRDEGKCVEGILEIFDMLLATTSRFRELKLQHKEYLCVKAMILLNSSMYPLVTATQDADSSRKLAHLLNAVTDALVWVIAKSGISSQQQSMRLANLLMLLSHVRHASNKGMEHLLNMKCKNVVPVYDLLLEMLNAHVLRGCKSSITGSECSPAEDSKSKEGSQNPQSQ
Sequence of Thyrotropin receptor (Homo sapiens) (P16473 whole entry, looked up): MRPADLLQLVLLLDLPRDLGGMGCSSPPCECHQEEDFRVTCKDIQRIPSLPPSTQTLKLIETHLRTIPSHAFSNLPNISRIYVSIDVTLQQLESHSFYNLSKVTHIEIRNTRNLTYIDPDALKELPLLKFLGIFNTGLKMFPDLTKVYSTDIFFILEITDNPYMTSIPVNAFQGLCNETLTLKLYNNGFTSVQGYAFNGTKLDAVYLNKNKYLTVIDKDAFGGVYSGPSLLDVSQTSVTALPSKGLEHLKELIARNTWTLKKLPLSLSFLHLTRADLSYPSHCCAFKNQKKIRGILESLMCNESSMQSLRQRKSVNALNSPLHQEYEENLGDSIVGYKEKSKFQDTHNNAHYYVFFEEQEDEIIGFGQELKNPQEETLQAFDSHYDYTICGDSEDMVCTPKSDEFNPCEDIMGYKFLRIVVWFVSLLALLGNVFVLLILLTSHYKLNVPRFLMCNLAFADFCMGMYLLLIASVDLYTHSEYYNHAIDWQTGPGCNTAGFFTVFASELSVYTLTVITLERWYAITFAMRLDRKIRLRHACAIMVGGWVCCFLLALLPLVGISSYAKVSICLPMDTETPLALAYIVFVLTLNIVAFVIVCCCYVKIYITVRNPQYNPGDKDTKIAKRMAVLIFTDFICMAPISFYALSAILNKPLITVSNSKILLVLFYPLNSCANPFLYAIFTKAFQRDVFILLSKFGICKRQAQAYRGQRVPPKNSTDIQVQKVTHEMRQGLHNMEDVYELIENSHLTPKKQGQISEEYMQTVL
Sequence of Thyrotropin-releasing hormone receptor (Homo sapiens) (P34981 whole entry, looked up): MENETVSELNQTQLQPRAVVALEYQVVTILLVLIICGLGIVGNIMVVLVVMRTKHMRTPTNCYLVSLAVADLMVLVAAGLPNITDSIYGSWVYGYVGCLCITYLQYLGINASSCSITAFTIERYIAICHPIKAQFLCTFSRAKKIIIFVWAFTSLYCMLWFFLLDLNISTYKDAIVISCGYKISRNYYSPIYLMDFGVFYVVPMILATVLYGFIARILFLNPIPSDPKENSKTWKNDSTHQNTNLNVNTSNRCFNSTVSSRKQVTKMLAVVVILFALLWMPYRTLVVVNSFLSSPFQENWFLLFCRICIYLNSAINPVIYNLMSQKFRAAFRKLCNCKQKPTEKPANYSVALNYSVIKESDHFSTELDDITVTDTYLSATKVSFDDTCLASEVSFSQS
Sequence of Progesterone receptor (Homo sapiens) (P06401 whole entry, looked up): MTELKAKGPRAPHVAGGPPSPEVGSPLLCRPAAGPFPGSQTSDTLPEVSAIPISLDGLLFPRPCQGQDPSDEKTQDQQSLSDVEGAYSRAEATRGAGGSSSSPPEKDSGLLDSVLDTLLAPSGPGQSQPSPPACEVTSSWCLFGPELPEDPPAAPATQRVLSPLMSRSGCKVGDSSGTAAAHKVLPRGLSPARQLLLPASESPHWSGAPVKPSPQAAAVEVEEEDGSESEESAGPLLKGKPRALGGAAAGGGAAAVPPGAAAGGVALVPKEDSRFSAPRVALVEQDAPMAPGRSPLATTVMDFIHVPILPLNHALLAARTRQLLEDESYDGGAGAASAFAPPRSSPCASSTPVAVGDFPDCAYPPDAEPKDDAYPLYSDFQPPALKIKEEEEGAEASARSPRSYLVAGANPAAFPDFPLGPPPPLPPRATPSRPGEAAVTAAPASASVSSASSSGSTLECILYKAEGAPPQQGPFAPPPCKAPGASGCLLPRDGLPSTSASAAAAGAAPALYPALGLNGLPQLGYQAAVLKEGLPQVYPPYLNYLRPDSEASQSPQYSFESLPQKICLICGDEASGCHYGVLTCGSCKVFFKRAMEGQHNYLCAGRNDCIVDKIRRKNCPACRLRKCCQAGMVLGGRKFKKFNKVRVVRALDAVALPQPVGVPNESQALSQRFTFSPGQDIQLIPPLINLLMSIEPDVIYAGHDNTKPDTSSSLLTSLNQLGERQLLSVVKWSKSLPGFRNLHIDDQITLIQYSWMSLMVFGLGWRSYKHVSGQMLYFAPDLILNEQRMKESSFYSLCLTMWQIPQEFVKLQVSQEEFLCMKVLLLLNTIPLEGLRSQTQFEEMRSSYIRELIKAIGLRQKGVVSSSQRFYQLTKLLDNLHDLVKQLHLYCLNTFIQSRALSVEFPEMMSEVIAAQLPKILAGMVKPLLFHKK
Sequence of Estrogen receptor (Homo sapiens) (P03372 whole entry, looked up): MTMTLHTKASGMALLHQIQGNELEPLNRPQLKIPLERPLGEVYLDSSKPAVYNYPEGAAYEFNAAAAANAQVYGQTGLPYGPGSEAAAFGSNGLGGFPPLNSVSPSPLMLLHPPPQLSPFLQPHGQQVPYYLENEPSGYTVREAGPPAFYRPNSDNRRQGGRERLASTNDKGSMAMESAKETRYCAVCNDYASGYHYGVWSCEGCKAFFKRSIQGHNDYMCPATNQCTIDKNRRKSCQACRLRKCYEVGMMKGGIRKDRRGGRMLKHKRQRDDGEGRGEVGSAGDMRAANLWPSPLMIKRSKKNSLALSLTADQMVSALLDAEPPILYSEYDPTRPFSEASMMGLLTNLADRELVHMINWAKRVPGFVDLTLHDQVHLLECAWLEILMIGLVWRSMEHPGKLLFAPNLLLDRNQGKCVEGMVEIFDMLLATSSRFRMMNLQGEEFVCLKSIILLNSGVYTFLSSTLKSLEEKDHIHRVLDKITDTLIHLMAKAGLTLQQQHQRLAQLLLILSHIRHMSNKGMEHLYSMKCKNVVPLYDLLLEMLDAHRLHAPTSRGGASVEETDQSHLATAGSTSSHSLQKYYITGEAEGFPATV
Sequence of Androgen receptor (Homo sapiens) (P10275 whole entry, looked up): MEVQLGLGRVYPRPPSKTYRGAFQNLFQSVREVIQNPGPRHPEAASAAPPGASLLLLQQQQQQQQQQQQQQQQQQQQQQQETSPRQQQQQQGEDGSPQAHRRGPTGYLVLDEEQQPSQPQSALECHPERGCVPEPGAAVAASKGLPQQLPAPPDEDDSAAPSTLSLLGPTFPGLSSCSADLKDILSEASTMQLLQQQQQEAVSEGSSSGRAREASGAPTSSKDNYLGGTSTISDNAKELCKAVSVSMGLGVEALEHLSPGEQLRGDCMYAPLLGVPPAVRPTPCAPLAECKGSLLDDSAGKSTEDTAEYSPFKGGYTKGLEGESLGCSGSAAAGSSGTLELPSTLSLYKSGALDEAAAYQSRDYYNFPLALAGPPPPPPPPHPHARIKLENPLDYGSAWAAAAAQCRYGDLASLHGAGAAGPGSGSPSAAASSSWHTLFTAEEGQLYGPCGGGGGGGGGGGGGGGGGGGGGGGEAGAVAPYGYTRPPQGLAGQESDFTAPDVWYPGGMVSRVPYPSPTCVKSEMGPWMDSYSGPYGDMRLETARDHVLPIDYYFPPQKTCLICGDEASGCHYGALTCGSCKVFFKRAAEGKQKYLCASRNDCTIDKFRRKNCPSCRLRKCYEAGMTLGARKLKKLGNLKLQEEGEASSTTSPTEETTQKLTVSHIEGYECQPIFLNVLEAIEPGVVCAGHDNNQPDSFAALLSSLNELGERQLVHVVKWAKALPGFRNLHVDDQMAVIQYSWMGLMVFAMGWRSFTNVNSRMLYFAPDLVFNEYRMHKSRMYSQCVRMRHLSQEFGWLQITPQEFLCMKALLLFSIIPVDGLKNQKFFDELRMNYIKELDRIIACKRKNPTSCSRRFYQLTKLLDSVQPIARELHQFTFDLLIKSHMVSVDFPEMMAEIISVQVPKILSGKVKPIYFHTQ

Structure (SMILES) | outcome [1] | Potency [2] | Potency [3] | Potency [4] | outcome [5] | outcome [6] | outcome [7] | outcome [8] | Potency [9] | Potency [10] | Potency [11] | Potency [12] | Potency [13] | outcome [14] | outcome [15] | outcome [16] | Potency [17] | outcome [18] | Potency [19]
CCCCCCN | inactive | 61.1 µM (active) | inactive | inactive | inactive | inactive | inactive | inactive | inactive | inactive | inactive | inactive | inactive | inactive | inactive | inactive |  |  | 
NC(CO)C(=O)NNCc1ccc(O)c(O)c1O (stereo not given) | inactive | inactive | inactive | inactive | inactive | inactive |  |  |  |  | inactive | inactive | inactive | inactive | inactive |  | 13.3 µM (active) | inactive | 
O=C(O)c1cc(Cl)cc([N+](=O)[O-])c1Cl | inactive | inactive | inactive | inactive | inactive | inactive | inactive | inactive | inactive | inactive | inactive | inactive | inactive | inactive | inactive | inactive | inactive | inactive | 
CC(C(=O)O)c1ccc2c(c1)CC(=O)c1ccccc1S2 (stereo not given) | inactive | inactive | inactive | inactive | inactive | inactive |  |  | inactive | inactive | inactive | inactive | inactive | inactive | inactive |  | inactive | inactive | 
CCCN1C[C@H](CSC)C[C@@H]2c3cccc4[nH]cc(c34)C[C@H]21 | inactive | inactive | inactive |  |  | inactive | inactive | inactive | inactive | inactive | inactive | inactive | inactive | inactive | inactive | inactive |  |  | inactive
O=S(=O)(O)c1ccc2cc(O)c(S(=O)(=O)O)cc2c1 | inactive | inactive | inactive | inactive |  | inactive | inactive | inactive | inactive | inactive | inactive | inactive |  | inactive | inactive |  |  | inactive | inactive
O=C(NCC(O)CO)c1c(I)c(C(=O)NCC(O)CO)c(I)c(N(CCO)C(=O)CO)c1I (stereo not given) | inactive | inactive | inactive | inactive | inactive |  | inactive | inactive |  | inactive | inactive | inactive | inactive | inactive | inactive | inactive |  | inactive | inactive
Cc1c(I)c(=O)n(-c2ccccc2)n1C | inactive | inactive | inactive | inactive | inactive | inactive | inactive | inactive | inactive | inactive | inactive | inactive | inactive | inactive | inactive | inactive |  | inactive | 
